From PubChem BioAssay (NCI)
Compounds without any hit were thinned out: in the full panel of roughly 83,000, 20% have a hit.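 Values shown are percent growth following 48 h exposure of cells in 96-well plates to a single concentration of compound; below 10 was considered active.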 Unmarked numbers belong to inactive results. Activity calls are given as the source filed them.

system: KM12 colon; assay: NCI-60 one-dose screen, 48 h (100 = growth as untreated, 0 = no growth, -100 = all killed); details: 10 µM unless noted

Row | SMILES | growth
1 | COc1cc2ncnc(-n3ncc4cc(NC(=O)Nc5ccccc5)ccc43)c2cc1OC | 4.62% (active)
2 | CC1(c2ccc(Br)cc2)NC(=O)NC1=O (stereo not given) | 101%
3 | O=C(N/N=C\c1ccc(Cl)cc1)C(=O)N/N=C\c1ccc(Cl)cc1 | 106%
4 | COc1cc(-c2nc(/C=C3/C(=O)Nc4ccccc43)c3ccccn23)cc(OC)c1OC | 47.6%
5 | CCCCN(CCCC)c1ccc(C(=O)O)cc1 | 103%
6 | COC(=O)c1c[n+]([O-])ccc1OC | 111%
7 | CC(=O)O.[In] | 104%
8 | Cc1nnc(/N=C2\NC(=O)/C(=C/C=C/c3ccccc3)S2)s1 | 42.7%
9 | CC(=O)N1N=C(c2ccc(Cl)cc2)CC1c1cn(-c2ccccc2)nc1-c1ccc([N+](=O)[O-])cc1 (stereo not given) | 101%
10 | O=C1Nc2ccccc2/C1=C/c1cn(CC(O)Cn2cc(/C=C3\C(=O)Nc4ccccc43)c3ccccc32)c2ccccc12 (stereo not given) | -80.9% (active)
11 | Nc1nc2c(c3ncncc13)C(c1cccc(C(F)(F)F)c1)Cc1ncncc1-2 (stereo not given) | 28.9%
12 | O=C(Nc1ccccc1)Nc1ccc(Nc2ncnc3sc4c(c23)CCCC4)cc1 | 102%
13 | O=C(/C=C\c1ccc(NCc2ccc(C(=O)O)cc2)cc1)CCl | 98.2%
14 | CCCC(C)c1cc(Cc2cc(Cl)cc(Cl)c2O)c(O)c(Cc2cc(Cl)cc(Cl)c2O)c1 (stereo not given) | 9.12% (active)
15 | CCC(C)(CC)c1ccc(O)c(C)c1 | 107%
16 | CC1(C)CC(=O)C2=C(C1)Oc1nc(N)c(C#N)c(N)c1C2c1ccc(F)cc1 (stereo not given) | 109%
17 | CCOc1ccc(/C=N/NC(=O)c2cccc3ccccc23)cc1OCC | 103%
18 | CCN(CC)C(=O)C1(C)CCCC2(C)c3cc(OC(C)=O)ccc3CCC12 (stereo not given) | 82.2%
19 | COc1ccc(-c2nc(SCC(C)C)nc(Nc3ccc(C(=O)O)cc3)c2C#N)cc1 | 91.8%
20 | O=C(/C=C/c1cccc(O)c1)c1cccc(-n2cc(-c3ccc(Cl)cc3)[nH]c2=O)c1 | -73.3% (active)

Row | SMILES | growth
21 | CC(O)c1cc[cH-]c1.[Fe+2].c1cc[cH-]c1 (stereo not given) | 103%
22 | CC1(C)C(O)NC(Cl)=C(C#N)C1(C#N)C#N (stereo not given) | 112%
23 | COC(=O)C(C)[C@H]1CC[C@@H]2[C@]1(C)CC=C1[C@]23C=C[C@]2(C[C@@H](OC(C)=O)CC[C@]12C)C(C(=O)OC)C3C(=O)OC (stereo not given in full) | 92.5%
24 | CC(C)C(=O)c1ccc(Cl)s1 | 100%
25 | CC1=C(C)C(=O)C(C(C)C2=C(C)C(=O)C(C)=C(C)C2=O)=C(C)C1=O | 88.8%
26 | Cc1ccc2c(O)c(O)cc(NC(C)CCCN)c2n1 (stereo not given) | 109%
27 | O=S(=O)(Cc1cccc2c(CS(=O)(=O)c3ccc(Cl)cc3)cccc12)c1ccc(Cl)cc1 | 88.1%
28 | C=CN(C)S(C)(=O)=O | 33.6%
29 | CCCCCCCCCCCCCCCCC(=O)O.CCCCCCCCCCCCCCCCCC(=O)O.CCCCCCCCCCCCCCCCCC(=O)O.CCCCCCCCCCCCCCCCCC(=O)O.CCCCCCCCCCCCCCCCCC(=O)O.CO[CH-]OC12COC1CC(O)C1(C)C(O)C(OC(C)O)C3=C(C)C(OC(=O)C(O)C([NH-])c4ccccc4)CC(O)(C(OC(=O)c4ccccc4)C21)C3(C)C.[Cu+].[Zn].[Zn].[Zn].[Zn].[Zn] (stereo not given) | 19.9%
30 | COc1ccccc1Cn1cc2c(c1)-c1oncc1CC2 | 6.78% (active)
31 | CC(=O)OCC(=O)[C@@]1(O)[C@H](C)C[C@H]2[C@@H]3C=C(C)C4=Cc5c(cnn5-c5ccc(F)cc5)C[C@]4(C)[C@H]3[C@@H](O)C[C@@]21C | -46.7% (active)
32 | O=C(/C=C\c1ccccc1Cl)c1ccccc1 | 66%
33 | CCOC(=O)C(C)C(C)(O)c1ccccc1 (stereo not given) | 97.7%
34 | CCCCCCCCCCCCCCCCCC1=NCCN1CS(=O)(=O)O | 16.4%
35 | CCCCCCCCCCCC(=O)OC(C)C(=O)Nc1ccccc1 (stereo not given) | 102%
36 | CCCCCCCCCCC1OC(C)CC(C)O1 (stereo not given) | 103%
37 | COc1cc(OC)c(/C=C/c2ccc3ccccc3[n+]2C)c(OC)c1 | -49.2% (active)
38 | CCOC(=O)c1cc(C(=O)c2ccc(Br)cc2)n2cc(C)cc(C)c12 | 98.9%
39 | Cc1ccc(OCCn2ccc(=O)n(CCOc3ccc(Cl)cc3C(=O)c3cc(C)cc(C)c3)c2=O)cc1 | 36.9%
40 | O=C1C(Cl)=C(SC2=NCCN2)C(=O)c2ccccc21 | 75.5%
